Measurements taken from PubChem BioAssay (NCI).
This is part of a sample that, as a whole, favours compounds with a hit. Of some 79,000 tested, about 15% had one in any assay. Active and inactive are the calls of the source. Rule as the data show it: active = growth inhibition above about 70%; inactive = the rest.

How the values were obtained:
[1] = NCI Yeast Anticancer Drug Screen. Data for the rad52 strain (AID 147);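 also: 0% = growth of vehicle-treated control cultures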; conditions: S. cerevisiae rad52 mutant growth inhibition, stronger effect = higher value
In short: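 Yeast strain carrying a DNA damage repair alteration was exposed to test compounds. Growth inhibition was measured relative to vehicle-treated controls.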

[2] = NCI Yeast Anticancer Drug Screen. Data for the wt1 strain (AID 149);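 also: 0% = growth of vehicle-treated wt1 cultures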; conditions: S. cerevisiae wt1 strain (SPY 50644) growth inhibition, stronger effect = higher value
In short: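 Compounds are added to wt1 yeast cultures. Growth is then measured. Inhibition is expressed relative to vehicle-treated controls.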

[3] = NCI Yeast Anticancer Drug Screen. Data for the rad50EPP+ strain (AID 151);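 also: 0% = growth of vehicle-treated control cultures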; conditions: S. cerevisiae rad50 mutant strain, stronger effect = higher value
In short: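 Yeast strain carrying rad50 alteration (rad50EPP+) exposed to compounds; growth inhibition measured relative to vehicle-treated controls.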

[4] = NCI Yeast Anticancer Drug Screen. Data for the mgt1 strain (AID 153); conditions: S. cerevisiae mgt1 mutant growth inhibition, stronger effect = higher value
In short: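 Yeast mgt1 strain (DNA repair/cell-cycle alteration panel) exposed to compounds; growth inhibition measured relative to vehicle-treated controls.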

[5] = NCI Yeast Anticancer Drug Screen. Data for the rad50 strain (AID 155);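 also: 0% = growth of vehicle-only cultures of the same strain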; conditions: S. cerevisiae rad50 strain growth inhibition, stronger effect = higher value
In short: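 Inhibition values express reduced yeast growth in compound-treated cultures relative to vehicle-treated controls.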

[6] = NCI Yeast Anticancer Drug Screen. Data for the mec2-1 strain (AID 157); conditions: S. cerevisiae mec2-1 strain, stronger effect = higher value
In short: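 mec2-1 yeast strain, carrying an alteration in DNA damage repair or cell cycle control, was exposed to compounds; growth inhibition was measured relative to vehicle-treated controls.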

[7] = NCI Yeast Anticancer Drug Screen. Data for the rad14 strain (AID 159);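 also: 0% = growth of vehicle-treated control cultures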; conditions: S. cerevisiae rad14 strain growth inhibition, stronger effect = higher value
In short: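 A mutant yeast strain defective in DNA damage repair is treated with compound; inhibition of its growth is scored against untreated, vehicle-exposed cultures.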

[8] = NCI Yeast Anticancer Drug Screen. Data for the sgs1 mgt1 strain (AID 161);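 also: 0% = growth of cultures given vehicle only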; conditions: S. cerevisiae sgs1 mgt1 strain, stronger effect = higher value
In short: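 Compounds are added to genetically altered yeast, and growth is compared with cultures given vehicle alone to give percent inhibition.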

[9] = NCI Yeast Anticancer Drug Screen. Data for the CLN2oe strain (AID 163);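 also: 0% = growth of vehicle-only control cultures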; conditions: S. cerevisiae CLN2oe strain, stronger effect = higher value
In short: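 Yeast cells carrying a defined cell-cycle control alteration were exposed to test compounds. Growth inhibition was scored against vehicle-treated control cultures.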

[10] = NCI Yeast Anticancer Drug Screen. Data for the cln2 rad14 strain (AID 165);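 also: 0% = growth equal to vehicle treated cultures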; conditions: S. cerevisiae cln2 rad14 strain, stronger effect = higher value
In short: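 Yeast carrying cln2 and rad14 alterations (cell cycle control and DNA damage repair) were exposed to compounds. Growth inhibition was measured against vehicle-treated controls.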

[11] = NCI Yeast Anticancer Drug Screen. Data for the bub3 strain (AID 167); conditions: S. cerevisiae bub3 mutant strain, stronger effect = higher value
In short: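 Steps: expose the mutant yeast strain to compound; grow alongside vehicle-treated cultures; measure growth; express inhibition against the vehicle cultures.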

[12] = NCI Yeast Anticancer Drug Screen. Data for the wt2 strain (AID 169);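 also: 0% = growth of vehicle-treated yeast cultures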; conditions: S. cerevisiae wt2 strain growth inhibition, stronger effect = higher value
In short: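 Yeast cells were exposed to test compounds, and growth inhibition was measured relative to vehicle-treated controls.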

[13] = NCI Yeast Anticancer Drug Screen. Data for the mlh1 strain (AID 171);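 also: 0% = growth of vehicle-treated control cultures of the same strain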; conditions: S. cerevisiae mlh1 strain growth inhibition, stronger effect = higher value
In short: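 Yeast carrying a defined genetic alteration in DNA damage repair or cell cycle control were exposed to test compounds. Growth inhibition was measured relative to vehicle-treated controls.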

[14] = NCI Yeast Anticancer Drug Screen. Data for the sgs1 strain (AID 173);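 also: 0% = growth of vehicle-only control cultures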; conditions: S. cerevisiae sgs1 mutant, stronger effect = higher value
In short: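 Yeast mutant strains carrying defined defects in DNA damage repair or cell cycle control were exposed to test compounds. Growth inhibition was scored against vehicle-treated controls.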

[15] = NCI Yeast Anticancer Drug Screen. Data for the mlh1 rad18 strain (AID 175); conditions: S. cerevisiae mlh1 rad18 strain growth inhibition, stronger effect = higher value
In short: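 Growth inhibition of the yeast strain was measured after compound exposure and expressed relative to vehicle-treated controls. The strain carries defined defects in DNA damage repair.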

[16] = NCI Yeast Anticancer Drug Screen. Data for the rad18 strain (AID 177); conditions: S. cerevisiae rad18 mutant growth inhibition, stronger effect = higher value
In short: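 Yeast carrying a defined DNA damage repair alteration were exposed to compounds. Growth inhibition was expressed relative to vehicle-treated controls.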

[17] = at 5.0 µM (retest, dose inferred, filed as 0.5)
[18] = at 50.0 µM (retest, dose inferred, filed as 5.0)

Measured: growth inhibition

O=C1c2ccccc2C(=O)N1CCCC(=O)n1cc(F)c(=O)[nH]c1=O
inactive: [1]; at 1.2 µM -31% | [1]; at 3.7 µM -33% | [1]; at 11.0 µM 0% | [1]; at 33.0 µM 29% | [1]; at 100.0 µM 8% | [2]; at 1.2 µM -51% | [2]; at 3.7 µM -43% | [2]; at 11.0 µM -26% | [2]; at 33.0 µM -21% | [2]; at 100.0 µM 34% | [3]; at 1.2 µM -25% | [3]; at 3.7 µM -16% | [3]; at 11.0 µM 27% | [3]; at 33.0 µM 69% | [4]; at 1.2 µM 5% | [4]; at 3.7 µM 23% | [4]; at 11.0 µM 47% | [5]; at 1.2 µM -3% | [5]; at 3.7 µM 2% | [5]; [17] 27% | [5]; at 11.0 µM 18% | [5]; at 33.0 µM 51% | [5]; [18] 66% | [6]; at 1.2 µM -24% | [6]; at 3.7 µM -19% | [6]; [17] 20% | [6]; at 11.0 µM 18% | [7]; at 1.2 µM -33% | [7]; at 3.7 µM -40% | [7]; at 11.0 µM -26% | [7]; at 33.0 µM -7% | [7]; at 100.0 µM 40% | [8]; [17] 24% | [8]; [18] 64% | [9]; at 1.2 µM 2% | [9]; at 3.7 µM 19% | [9]; at 11.0 µM -19% | [9]; at 33.0 µM 10% | [9]; at 100.0 µM 38% | [10]; [17] 30% | [10]; [18] 61% | [10]; at 50.0 µM 27.1% | [11]; at 1.2 µM 9% | [11]; at 3.7 µM 17% | [11]; [17] 11% | [11]; at 11.0 µM 10% | [11]; at 33.0 µM 45% | [11]; [18] 19% | [11]; at 50.0 µM 46.5% | [11]; at 100.0 µM 60% | [12]; at 1.2 µM -19% | [12]; at 3.7 µM -12% | [12]; at 11.0 µM 16% | [12]; at 33.0 µM 56% | [13]; at 1.2 µM -20% | [13]; at 3.7 µM -18% | [13]; at 11.0 µM 17% | [13]; at 33.0 µM 59% | [14]; at 1.2 µM -14% | [14]; at 3.7 µM 7% | [14]; at 11.0 µM 41% | [15]; [17] 39% | [15]; [18] 68% | [15]; at 50.0 µM 60.2% | [16]; at 1.2 µM 11% | [16]; at 3.7 µM 5% | [16]; at 11.0 µM 14% | [16]; at 33.0 µM 42% | [16]; at 100.0 µM 68%
active: [3]; at 100.0 µM 88% | [4]; at 33.0 µM 74% | [4]; at 100.0 µM 91% | [5]; at 50.0 µM 71.3% | [5]; at 100.0 µM 79% | [6]; at 33.0 µM 73% | [6]; [18] 88% | [6]; at 50.0 µM 83.2% | [6]; at 100.0 µM 93% | [8]; at 50.0 µM 85.2% | [12]; at 100.0 µM 82% | [13]; at 100.0 µM 78% | [14]; at 33.0 µM 72% | [14]; at 100.0 µM 88%

Cc1c(-c2ccccn2)ccc2ccccc12
active: [3]; at 100.0 µM 71% | [4]; at 100.0 µM 88% | [5]; at 100.0 µM 73% | [8]; at 50.0 µM 80.8% | [11]; at 33.0 µM 70% | [11]; [18] 90% | [11]; at 50.0 µM 94.2% | [11]; at 100.0 µM 96% | [14]; at 100.0 µM 83%
inactive: [1]; at 1.2 µM -2% | [1]; at 3.7 µM -1% | [1]; at 11.0 µM 0% | [1]; at 33.0 µM 2% | [1]; at 100.0 µM 46% | [2]; at 1.2 µM -1% | [2]; at 3.7 µM 0% | [2]; at 11.0 µM -3% | [2]; at 33.0 µM -4% | [2]; at 100.0 µM 18% | [3]; at 1.2 µM -3% | [3]; at 3.7 µM 0% | [3]; at 11.0 µM 10% | [3]; at 33.0 µM 43% | [4]; at 1.2 µM 0% | [4]; at 3.7 µM -1% | [4]; at 11.0 µM -3% | [4]; at 33.0 µM 0% | [5]; at 1.2 µM 6% | [5]; at 3.7 µM 37% | [5]; [17] 1% | [5]; at 11.0 µM 44% | [5]; at 33.0 µM 15% | [5]; [18] 15% | [5]; at 50.0 µM 21.8% | [6]; at 1.2 µM -1% | [6]; at 3.7 µM 0% | [6]; [17] 1% | [6]; at 11.0 µM 1% | [6]; at 33.0 µM -1% | [6]; [18] 15% | [6]; at 50.0 µM 44.5% | [6]; at 100.0 µM 50% | [7]; at 1.2 µM 0% | [7]; at 3.7 µM 0% | [7]; at 11.0 µM 1% | [7]; at 33.0 µM 6% | [7]; at 100.0 µM 43% | [8]; [17] -2% | [8]; [18] 46% | [9]; at 1.2 µM -10% | [9]; at 3.7 µM -3% | [9]; at 11.0 µM -7% | [9]; at 33.0 µM -12% | [9]; at 100.0 µM -4% | [10]; [17] 1% | [10]; [18] 3% | [10]; at 50.0 µM 25.4% | [11]; at 1.2 µM 3% | [11]; at 3.7 µM 7% | [11]; [17] 18% | [11]; at 11.0 µM 24% | [12]; at 1.2 µM -2% | [12]; at 3.7 µM 7% | [12]; at 11.0 µM -4% | [12]; at 33.0 µM -3% | [12]; at 100.0 µM 43% | [13]; at 1.2 µM 0% | [13]; at 3.7 µM -1% | [13]; at 11.0 µM -76% | [13]; at 33.0 µM 0% | [13]; at 100.0 µM 39% | [14]; at 1.2 µM -2% | [14]; at 3.7 µM -1% | [14]; at 11.0 µM 1% | [14]; at 33.0 µM 24% | [15]; [17] -1% | [15]; [18] 20% | [15]; at 50.0 µM 59.8% | [16]; at 1.2 µM -1% | [16]; at 3.7 µM 2% | [16]; at 11.0 µM 6% | [16]; at 33.0 µM 13% | [16]; at 100.0 µM 67%
